Reference: PubChem BioAssay (EPA / NIEHS)
“And” between values parts separate entries of the source, which are not always exact repeats. Equal entries are not always repeated. The source holds several records for some structures; these can differ, active in one and inactive in another. The source made the active and inactive calls. How the source made its calls: active means hit-call score of the fitted dose curve at least 0.9, where 1 is the maximum; inactive means score below 0.9.

Experiments:
Conditions in all cases: primary human HUVEC with PBMC; actives raise or lower the signal
[1] = read-out: Interleukin-1 alpha (IL1a), IL1A (gene 3552); assay: BSK_LPS_IL1a: BioMAP Diversity Plus: LPS Assay for Interleukin-1 alpha (IL1a) Biomarker Activity (AID 2283080)
Summary of the method: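 Primary human HUVEC and PBMC co-culture stimulated with LPS is dosed and harvested at 24 h. Both increases and decreases in ELISA-measured IL-1a are scored relative to DMSO.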

[2] = read-out: Monocyte Chemoattractant Protein-1 (MCP1), CCL2 (gene 6347); assay: BSK_LPS_MCP1: BioMAP Diversity Plus: LPS Assay for Monocyte Chemoattractant Protein-1 (MCP1) Biomarker Activity (AID 2283081);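 on AC50: secreted MCP-1 protein quantified by ELISA in culture supernatant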
Summary of the method: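 Values derive from bidirectional fitting against DMSO of ELISA-measured MCP-1 in a human primary endothelial and mononuclear cell co-culture, 24 h after chemical addition under LPS activation.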

[3] = BSK_LPS_PGE2: BioMAP Diversity Plus: LPS Assay for Prostaglandin E2 (PGE2) Biomarker Activity (AID 2283082);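 on AC50: secreted prostaglandin E2 measured by ELISA in LPS-stimulated co-culture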
Summary of the method: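 ELISA read-out of PGE2 from human umbilical vein endothelial cells co-cultured with peripheral blood mononuclear cells under LPS, 24 h post-dose. Gain or loss of signal scored relative to DMSO baseline.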

[4] = read-out: Macrophage colony-stimulating factor (MCSF), CSF1 (gene 1435); assay: BSK_LPS_MCSF: BioMAP Diversity Plus: LPS Assay for Macrophage colony-stimulating factor (MCSF) Biomarker Activity (AID 2283083)
Summary of the method: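 Bidirectional fit versus DMSO of ELISA-measured M-CSF in co-cultured human umbilical vein endothelial cells and PBMC, sampled 24 h after dosing.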

[5] = read-out: Tissue Factor, F3 (gene 2152); assay: BSK_LPS_TissueFactor: BioMAP Diversity Plus: LPS Assay for Tissue Factor Biomarker Activity (AID 2283084)
Summary of the method: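 Read-out: CD142 ELISA, 24 h. System: LPS-driven human endothelial/PBMC co-culture. Analysis: up- or down-signal fitted against DMSO.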

[6] = read-out: Tumor necrosis factor (Homo sapiens) (UniProt P01375); assay: BSK_LPS_TNFa: BioMAP Diversity Plus: LPS Assay for Tumour Necrosis Factor alpha (TNFa) Biomarker Activity (AID 2283085);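 on AC50: TNFa protein level quantified by ELISA in the co-culture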
Summary of the method: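 HUVEC/PBMC co-culture, LPS-stimulated; 24 h post-dose; TNFa by ELISA; gain or loss of signal fitted bidirectionally vs DMSO baseline.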

[7] = read-out: Vascular cell adhesion molecule 1 (VCAM1), VCAM1 (gene 7412); assay: BSK_LPS_VCAM1: BioMAP Diversity Plus: LPS Assay for Vascular cell adhesion molecule 1 (VCAM1) Biomarker Activity (AID 2283086)
Summary of the method: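 ELISA read-out of VCAM-1 at 24 h post-dosing in an LPS-driven HUVEC/PBMC primary human co-culture; gain or loss of signal fitted bidirectionally against DMSO baseline. Cytotoxicity tracked in parallel cultures by SRB total-protein staining.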

[8] = read-out: CD38, CD38 (gene 952); assay: BSK_SAg_CD38: BioMAP Diversity Plus: SAg Assay for CD38 Biomarker Activity (AID 2283087)
Summary of the method: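 Measures CD38 on a human endothelial/PBMC co-culture driven by SEB and TSST-1, 24 h after compound exposure, using ELISA with fluorescence detection; DMSO defines baseline for bidirectional curve fitting.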

[9] = read-out: CD40, CD40 (gene 958); assay: BSK_SAg_CD40: BioMAP Diversity Plus: SAg Assay for CD40 Biomarker Activity (AID 2283088)
Summary of the method: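 Endpoint derived by fitting increases or decreases versus DMSO controls. CD40 is detected by fluorescence ELISA in a human vascular co-culture of endothelium and PBMC at 24 h.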

[10] = read-out: CD69, CD69 (gene 969); assay: BSK_SAg_CD69: BioMAP Diversity Plus: SAg Assay for CD69 Biomarker Activity (AID 2283089);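 on AC50: cell surface CD69 protein quantified by ELISA with fluorescence detection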
Summary of the method: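 HUVEC co-cultured with PBMC were dosed with chemical, and CD69 was measured by ELISA with fluorescence read-out 24 h later. Bidirectional curve fitting used DMSO as negative control and activity baseline.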

Chain of Tumor necrosis factor (Homo sapiens) (P01375 whole entry, looked up): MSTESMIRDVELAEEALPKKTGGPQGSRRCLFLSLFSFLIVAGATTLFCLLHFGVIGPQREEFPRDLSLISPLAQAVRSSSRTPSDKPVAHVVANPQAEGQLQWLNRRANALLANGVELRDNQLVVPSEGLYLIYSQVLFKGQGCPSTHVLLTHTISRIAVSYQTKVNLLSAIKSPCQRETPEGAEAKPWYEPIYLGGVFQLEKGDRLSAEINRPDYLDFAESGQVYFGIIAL

Row | SMILES | outcome [1] | outcome [2] | outcome [3] | outcome [4] | outcome [5] | outcome [6] | outcome [7] | outcome [8] | outcome [9] | outcome [10] | AC50 [2] | AC50 [3] | AC50 [4] | AC50 [5] | AC50 [7] | AC50 [8] | AC50 [9] | AC50 [10] | AC50 [1] | AC50 [6]
1 | OCC(O)CC(F)(F)C(F)(F)C(F)(F)C(F)(F)C(F)(F)C(F)(F)C(F)(F)C(F)(F)F (stereo not given) | inactive | inactive | inactive | inactive | inactive | inactive | inactive | inactive | inactive | inactive | – | – | – | – | – | – | – | – | – | –
2 | O=C1c2c(O)ccc(Nc3ccc(CCO)cc3)c2C(=O)c2c([N+](=O)[O-])ccc(O)c21 | inactive | – | – | – | – | inactive | – | – | – | – | 20 µM (active) | 29.4 µM (active) | 7.53 µM (active) | 3.97 µM (active) | 20 µM (active) | 20 µM (active) | 25.9 µM (active) | 14.2 µM (active) | – | –
3 | NC(=O)C(F)(F)C(F)(F)C(F)(F)C(F)(F)C(F)(F)C(F)(F)C(F)(F)F | inactive | inactive | inactive | inactive | inactive | inactive | inactive | inactive | inactive | inactive | – | – | – | – | – | – | – | – | – | –
4 | Cc1cc(C)c(O)c(C(C)(C)C)c1 | – | – | inactive | – | – | inactive | – | – | – | – | 36.7 µM (active) | – | 34.4 µM (active) | 30.8 µM (active) | 31.3 µM (active) | 32.5 µM (active) | 30.5 µM (active) | 31.5 µM (active) | 32.7 µM (active) | –
5 | NC(O)(C(F)(F)F)C(F)(F)F | inactive | inactive | inactive | inactive | inactive | inactive | inactive | inactive | inactive | inactive | – | – | – | – | – | – | – | – | – | –
6 | OCC(O)CC(F)(F)C(F)(F)C(F)(F)C(F)(F)F (stereo not given) | inactive | inactive | inactive | inactive | inactive | inactive | inactive | inactive | inactive | inactive | – | – | – | – | – | – | – | – | – | –
7 | CCN(CC)c1ccc2c(c1)Oc1cc(N(CC)CC)ccc1C21OC(=O)c2ccccc21 | inactive | inactive | inactive | inactive | – | inactive | inactive | inactive | inactive | inactive | – | – | – | 10 µM (active) | – | – | – | – | – | –
8 | C=CC(=O)OCC(F)(F)C(F)(F)C(F)(F)COC(=O)C=C | – | – | – | – | – | – | – | – | – | – | 18.8 µM (active) and 16.1 µM (active) | 8.09 µM (active) and 8.04 µM (active) | 14.9 µM (active) and 8.27 µM (active) | 21.9 µM (active) and 20.2 µM (active) | 15.1 µM (active) and 8.51 µM (active) | 14.2 µM (active) | 16.3 µM (active) and 12.2 µM (active) | 8.7 µM (active) and 8.29 µM (active) | 15.5 µM (active) and 12.1 µM (active) | 14.9 µM (active) and 15.7 µM (active)
9 | CN(C(=O)C(F)(F)C(F)(F)C(F)(F)F)[Si](C)(C)C | inactive | inactive | inactive | inactive | inactive | inactive | inactive | inactive | inactive | inactive | – | – | – | – | – | – | – | – | – | –
10 | CCN(CC)c1ccc(C=O)c(O)c1 | inactive | inactive | inactive | inactive | inactive | inactive | inactive | inactive | inactive | inactive | – | – | – | – | – | – | – | – | – | –
11 | Cc1ccc(S(=O)(=O)C(I)I)cc1 | – | – | inactive | – | – | inactive | – | – | – | – | 3.77 µM (active) | – | 2.3 µM (active) | 3.07 µM (active) | 3.03 µM (active) | 2.99 µM (active) | 2.98 µM (active) | 3.25 µM (active) | 1.92 µM (active) | –
12 | C[C@]12CC[C@H]3C(=CCc4cc(O)ccc43)[C@@H]1CCC2=O | inactive | inactive | inactive | inactive | inactive | inactive | inactive | inactive | inactive | inactive | – | – | – | – | – | – | – | – | – | –
13 | O=C(c1ccccc1)c1ccc(O)cc1O | inactive | inactive | – | inactive | inactive | inactive | inactive | – | inactive | inactive | – | 0.726 µM (active) | – | – | – | 20 µM (active) | – | – | – | –
14 | O=C(O)CCC(F)(F)C(F)(F)C(F)(F)F | inactive | inactive | inactive | inactive | inactive | inactive | inactive | inactive | inactive | inactive | – | – | – | – | – | – | – | – | – | –
15 | CC(C)(C)c1cc(CCC(=O)NCCCCCCNC(=O)CCc2cc(C(C)(C)C)c(O)c(C(C)(C)C)c2)cc(C(C)(C)C)c1O | inactive | inactive | inactive | inactive | inactive | inactive | inactive | inactive | inactive | inactive | – | – | – | – | – | – | – | – | – | –
16 | Cc1cnccn1 | inactive | inactive | inactive | inactive | inactive | inactive | inactive | inactive | inactive | inactive | – | – | – | – | – | – | – | – | – | –
17 | O=S(=O)(Cl)C(F)(F)C(F)(F)C(F)(F)C(F)(F)C(F)(F)C(F)(F)C(F)(F)C(F)(F)F | inactive | inactive | – | inactive | inactive | inactive | inactive | inactive | inactive | inactive | – | 46.8 µM (active) and 42.8 µM (active) | – | – | – | – | – | 15 µM (active) | – | –
18 | Brc1nc2ccccc2s1 | – | inactive | inactive | inactive | inactive | inactive | inactive | inactive | inactive | inactive | – | – | – | – | – | – | – | – | – | –
